This is part of a sample that, as a whole, favours compounds with a hit. Of some 83,000 tested, about 20% had one in any assay.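 Method: cells in 96-well plates; compound added at one concentration; 48 h incubation; percent growth measured; values under 10 scored active.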 The source made the active and inactive calls.
Legend:
Assay in all cases: NCI-60 one-dose screen, 48 h (100 = growth as untreated, 0 = no growth, -100 = all killed)
Settings in all cases: 10 µM unless noted
T-47D breast = tested on: T-47D breast
BT-549 breast = tested on: BT-549 breast
MDA-MB-435 melanoma = tested on: MDA-MB-435 melanoma
SW-620 colon = tested on: SW-620 colon
MCF7 breast = tested on: MCF7 breast
HCT-116 colon = tested on: HCT-116 colon
HCC-2998 colon = tested on: HCC-2998 colon
KM12 colon = tested on: KM12 colon

Measured: growth

COC1=C(C)C(=O)c2c(c(CCCl)c3n2CCC3OC(C)=O)C1=O (centres undefined)
inactive: T-47D breast 60.6%
active: BT-549 breast -48.2% | MDA-MB-435 melanoma -58% | SW-620 colon 3.87% | MCF7 breast -39.9% | HCT-116 colon -19.7% | HCC-2998 colon -48.1% | KM12 colon -18.6%

COc1ccc(S(=O)(=O)n2cc(C3OC(c4cc(OC)c(OC)c(OC)c4)=NN3C(C)=O)c3ccccc32)cc1OC (centres undefined)
inactive: T-47D breast 54.7% | BT-549 breast 51.8% | MDA-MB-435 melanoma 95.4% | SW-620 colon 97.9% | MCF7 breast 88% | HCT-116 colon 67.7% | HCC-2998 colon 105% | KM12 colon 137%

COc1cc(C2CC(c3ccc(SC)cc3)=NN2C(C)=O)cc(OC)c1OC (centres undefined)
inactive: T-47D breast 72.1% | BT-549 breast 36.4% | SW-620 colon 38.5% | MCF7 breast 41.9% | HCT-116 colon 41.5% | HCC-2998 colon 61% | KM12 colon 39.4%
active: MDA-MB-435 melanoma -28.5%

CN1CCN(CC(=O)N2c3cccc4cccc(c34)N(C(=O)CN3CCN(C)CC3)C2c2cn(-c3ccccc3)nc2-c2cccc([N+](=O)[O-])c2)CC1
inactive: BT-549 breast 71.2% | KM12 colon 26%
active: T-47D breast -75.8% | MDA-MB-435 melanoma -42.6% | SW-620 colon -26.4% | MCF7 breast -71.1% | HCT-116 colon -58.2% | HCC-2998 colon -52.9%

Brc1ccc2[nH]cc(-c3nc(-c4c[nH]c5ccncc45)cs3)c2c1
inactive: BT-549 breast 87.8%
active: T-47D breast -48.3% | MDA-MB-435 melanoma -90.8% | SW-620 colon -76.7% | MCF7 breast -63.3% | HCT-116 colon -93.7% | HCC-2998 colon -79.3% | KM12 colon -81.9%

O=C(N/N=C/[C@H](O)[C@@H](O)[C@@H](O)[C@H](O)CO)c1ccc(NC(=O)c2cccnc2)cc1
inactive: T-47D breast 100% | BT-549 breast 106% | MDA-MB-435 melanoma 106% | SW-620 colon 108% | MCF7 breast 94.8% | HCT-116 colon 108% | HCC-2998 colon 117% | KM12 colon 106%

COc1nc2ccc(C)cc2cc1-c1nc2c(cnn2-c2ccccc2)c(=O)[nH]1
active: MDA-MB-435 melanoma 8.39%
inactive: T-47D breast 81.9% | BT-549 breast 89.6% | SW-620 colon 58.5% | MCF7 breast 50.6% | HCT-116 colon 67.2% | HCC-2998 colon 96.3% | KM12 colon 70.6%

O=c1c2cccc(F)c2sc2c(NCCCNCCO)nc3ccccc3c12
inactive: T-47D breast 51.8% | BT-549 breast 72.6% | MCF7 breast 20.2%
active: MDA-MB-435 melanoma 6.93% | SW-620 colon -68.1% | HCT-116 colon 0.842% | HCC-2998 colon -51.7% | KM12 colon 9.05%

O=C(/C=C/c1cccc2ccccc12)c1ccc(NC(=O)c2ccccc2CN2C(=O)c3ccccc3C2=O)cc1
inactive: T-47D breast 71% | BT-549 breast 68.8% | SW-620 colon 33.2% | MCF7 breast 56.7% | HCT-116 colon 39.3% | HCC-2998 colon 109% | KM12 colon 40.6%
active: MDA-MB-435 melanoma 6.48%

COc1ccc2c(c1OC)C(=O)O[C@H]2[C@H]1c2c(cc3c(c2OC)OCO3)CCN1C
inactive: T-47D breast 109% | BT-549 breast 98.3% | MDA-MB-435 melanoma 54.1% | SW-620 colon 92.1% | MCF7 breast 93.9% | HCT-116 colon 92.6% | HCC-2998 colon 96.6% | KM12 colon 95.2%

COc1ccc(NC(=O)n2nc(/C=C\c3ccc(O)c(OC)c3)cc2/C=C\c2ccc(O)c(OC)c2)cc1
inactive: T-47D breast 34.8% | BT-549 breast 31.4% | SW-620 colon 27.1% | MCF7 breast 15.6% | HCC-2998 colon 74.9% | KM12 colon 17.9%
active: MDA-MB-435 melanoma -36.3% | HCT-116 colon 9.13%

CN(C)CCCNc1nc2ccccc2c2c(=O)c3cc(F)ccc3sc12
active: MDA-MB-435 melanoma -79.7% | SW-620 colon -51.4% | HCT-116 colon -47% | HCC-2998 colon -80.4% | KM12 colon 3.81%
inactive: T-47D breast 43.1% | BT-549 breast 100% | MCF7 breast 18.5%

Clc1ccc2c(c1)N(CCCN1CCCC1)c1ccccc1S2
inactive: T-47D breast 57.8% | BT-549 breast 66.5% | SW-620 colon 26.2% | HCT-116 colon 26.5% | HCC-2998 colon 32% | KM12 colon 44.6%
active: MDA-MB-435 melanoma -35.9% | MCF7 breast 6.29%

CCCCn1c(=O)c(-c2cc(-c3ccc(Cl)cc3)nc(-c3ccc(Cl)cc3)c2)cc2cc(C)ccc21
inactive: T-47D breast 95.8% | BT-549 breast 103% | MDA-MB-435 melanoma 104% | SW-620 colon 99.6% | MCF7 breast 97.6% | HCT-116 colon 99.8% | HCC-2998 colon 105% | KM12 colon 102%

CC1(C)C2CC1C1(/C=N\Nc3ccccc3)C(C2)C(C#N)(C#N)C1(C#N)C#N (centres undefined)
inactive: T-47D breast 72.6% | BT-549 breast 107% | MDA-MB-435 melanoma 104% | SW-620 colon 101% | MCF7 breast 94.8% | HCT-116 colon 83.9% | HCC-2998 colon 94.6% | KM12 colon 81.3%

COc1ccc(/C=C(\C#N)n2nnc3c(F)cccc32)cc1
active: MDA-MB-435 melanoma -78.4% | HCT-116 colon 8.75% | HCC-2998 colon 1.33% | KM12 colon 7.96%
inactive: T-47D breast 16.1% | BT-549 breast 45.4% | SW-620 colon 15.6% | MCF7 breast 18.8%

COc1ccc(-c2csc(NC(=O)N3CCN(c4cc5c(cc4F)c(=O)c(C(=O)O)cn5C4CC4)CC3)n2)cc1
inactive: SW-620 colon 15.7% | HCC-2998 colon 31%
active: T-47D breast 5.11% | BT-549 breast -13.5% | MDA-MB-435 melanoma 3.67% | MCF7 breast 3.38% | HCT-116 colon 5.37% | KM12 colon 3.67%

C=C1C(=O)O[C@H]2[C@H]1CC/C(COC(=O)CSCC(=O)OC/C1=C/CC[C@@]3(C)O[C@H]3[C@H]3OC(=O)C(=C)[C@@H]3CC1)=C\CC[C@@]1(C)O[C@@H]21
active: BT-549 breast -1.44% | SW-620 colon -29% | HCT-116 colon -46.6%
inactive: T-47D breast 12.3% | MDA-MB-435 melanoma 26.8% | MCF7 breast 23.4% | HCC-2998 colon 94.5% | KM12 colon 69.4%

NC1=NC(c2cccc(Br)c2)c2sc3ccc(Cl)cc3c2N1 (centres undefined)
inactive: T-47D breast 88.8% | BT-549 breast 122% | MDA-MB-435 melanoma 98.2% | SW-620 colon 103% | MCF7 breast 75.4% | HCT-116 colon 97.9% | HCC-2998 colon 114% | KM12 colon 93.7%

N[C@@H](Cc1ccccc1)[C@@H](O)C(=O)NCc1ccc(F)cc1
inactive: T-47D breast 113% | BT-549 breast 105% | MDA-MB-435 melanoma 101% | SW-620 colon 103% | MCF7 breast 94.9% | HCT-116 colon 96.1% | HCC-2998 colon 113% | KM12 colon 102%

CCCCCCNC(=O)Oc1ccc(/C(=C(\C)c2ccc(Cl)cc2)c2ccc(OCCN3CCCCC3)cc2)cc1
inactive: T-47D breast 29.1% | BT-549 breast 64.4% | MDA-MB-435 melanoma 52.6% | HCC-2998 colon 62.9% | KM12 colon 36.5%
active: SW-620 colon 7.33% | MCF7 breast 7.75% | HCT-116 colon 6.05%

c1ccc(-c2nc3nonc3nc2-c2ccccc2)cc1
inactive: T-47D breast 61.6% | BT-549 breast 56.2% | MDA-MB-435 melanoma 43.1% | SW-620 colon 82.3% | MCF7 breast 60.9% | HCT-116 colon 62.5% | HCC-2998 colon 95.4% | KM12 colon 74.4%

COc1cc(/C=C/c2c(C(C)=O)c(C)nc3ccccc23)cc(OC)c1OC
active: MDA-MB-435 melanoma -0.529%
inactive: T-47D breast 39.7% | BT-549 breast 48.4% | SW-620 colon 29.6% | MCF7 breast 19.3% | HCT-116 colon 23.9% | HCC-2998 colon 54.8% | KM12 colon 29.1%

CCS(=O)(=O)c1ncnc2nc[nH]c12
inactive: T-47D breast 89.8% | BT-549 breast 90.9% | MDA-MB-435 melanoma 104% | SW-620 colon 99.8% | MCF7 breast 89.2% | HCT-116 colon 87.3% | HCC-2998 colon 107% | KM12 colon 108%

C[C@]12CC[C@@H]3c4cc(OC(F)F)c(OS(N)(=O)=O)cc4CC[C@H]3[C@@H]1CC[C@@H]2O
inactive: T-47D breast 43.7% | BT-549 breast 41.8% | SW-620 colon 28.1% | MCF7 breast 22.1% | HCT-116 colon 21.3% | HCC-2998 colon 16.2% | KM12 colon 12.2%
active: MDA-MB-435 melanoma -70.8%

CCOC(=O)/C=C1\S/C(=N\Nc2ccc([N+](=O)[O-])cc2[N+](=O)[O-])N(Cc2ccccc2)C1=O
inactive: T-47D breast 56% | BT-549 breast 109% | MDA-MB-435 melanoma 98.2% | SW-620 colon 70.9% | MCF7 breast 72.8% | HCT-116 colon 75.3% | HCC-2998 colon 93% | KM12 colon 97.5%

Cc1nc2ccccc2n1CC1C(=O)NC(=O)NC1=O
inactive: T-47D breast 107% | BT-549 breast 121% | MDA-MB-435 melanoma 101% | SW-620 colon 108% | MCF7 breast 100% | HCT-116 colon 104% | HCC-2998 colon 127% | KM12 colon 103%

Brc1c[n+](Cc2ccc3ccccc3c2)cn1Cc1ccc2ccccc2c1
active: T-47D breast 6.91% | BT-549 breast -12.1% | MDA-MB-435 melanoma -32.1% | HCC-2998 colon -28.5% | KM12 colon -73.5%
inactive: SW-620 colon 37.7% | MCF7 breast 14.3% | HCT-116 colon 17%

— PubChem BioAssay (NCI)
